This assay deals with Torsin-1A-interacting protein 2 (Homo sapiens) (UniProt Q8NFQ8). In words: LULL1 binders on small-molecule microarray, primary screen, cell lysate, human LULL1 lysate, 635/667 nm fluorescence (AID 1092).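 Note: score merges per-feature 667 nm fluorescence with signal-to-noise.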 To be noted: hLULL1 lysate binding, 635 nm fluorescence, higher = more signal.
Chain of Torsin-1A-interacting protein 2 (Homo sapiens) (Q8NFQ8 whole entry, looked up): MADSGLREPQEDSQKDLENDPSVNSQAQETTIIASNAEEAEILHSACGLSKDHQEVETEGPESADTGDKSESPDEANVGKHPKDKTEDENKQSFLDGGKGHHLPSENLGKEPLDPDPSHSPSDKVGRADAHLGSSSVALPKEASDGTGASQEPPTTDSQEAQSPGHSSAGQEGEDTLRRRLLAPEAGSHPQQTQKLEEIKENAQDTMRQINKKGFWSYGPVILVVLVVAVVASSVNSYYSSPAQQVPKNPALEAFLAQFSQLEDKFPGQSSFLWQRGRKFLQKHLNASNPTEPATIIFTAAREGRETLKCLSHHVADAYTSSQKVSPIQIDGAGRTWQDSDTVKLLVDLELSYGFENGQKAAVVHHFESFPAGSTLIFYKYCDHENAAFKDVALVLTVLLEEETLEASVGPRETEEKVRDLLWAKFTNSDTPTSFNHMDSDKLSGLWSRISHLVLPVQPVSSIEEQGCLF
Take `Cc1ccc(NN2C(C(O)c3c(F)cccc3Cl)C=CC3C(=O)N(C4CCCCC4)C(=O)C32)cc1` (centres undefined): the composite z-score was found to be 3.02. Take `CC(C)N1C(=O)C[C@@](C(=O)O)(c2ccc([N+](=O)[O-])cc2)[C@H]1c1ccc(CO)cc1`: the composite z-score was found to be 2.72. In turn, `CCCN1C(=O)[C@@]2(Cc3ccccc31)N=C(c1ccc(OCCCO)cc1)O[C@H]2c1ccccc1` registered a composite z-score of 2.58. With `C=CCN1C(=O)[C@]2(CCS(=O)(=O)c3ccccc3)N=C(c3ccc(OCCCO)cc3)O[C@@H]2c2ccccc21` the figure was 3.65; with `C=CC[C@@]1(C(=O)NCCCOC)N=C(c2ccc(OCCCO)cc2)O[C@@H]1c1ccccc1`, 3.37; with `COC(=O)c1c(CC[C@@H](CO)NC(=O)N2CCC[C@H]2Cn2cc(C3(O)CCCCC3)nn2)oc(C(C)=O)c1C(=O)OC`, 3.4.

`COCC(=C=CC[C@H](O)c1ccc(OCCO)cc1)CCO` gave a composite z-score of 2.42. `C=CCNC(=O)[C@@H]1[C@H]2C(=O)O[C@H](c3ccccc3)[C@H](c3ccccc3)N2[C@H](c2ccccc2OCCO)[C@@]12C(=O)N(C(=O)OCCOC)c1ccc(C#CC3(O)CCCCCC3)cc12`: the composite z-score amounted to 2.86.

`COc1ccc([Si](C)(C)[C@@H]2[C@@H](CCO)O[C@]3(C(=O)N(Cc4ccccc4)c4ccc(N5C(=O)c6cccc7cccc5c67)cc43)[C@H]2C)cc1` showed a composite z-score of 0.984.

As for `C=CC[C@]1(C(=O)N2CCCCC2)N=C(c2ccc(OCCCO)cc2)O[C@H]1c1ccccc1CN=[N+]=[N-]`, the composite z-score was determined as 3.19. Regarding `COC(=O)C1(CC(C)C)C=C2C(=C(c3ccccc3)C(=O)C2C)CN1` (centres undefined), the composite z-score is 2.16. On to `COc1ccc(CCNC(=O)[C@@H]2c3ccccc3C(=O)N(C3CCCCC3)[C@H]2c2ccc(CO)cc2)cc1`, for which the composite z-score amounted to 3.07. With `CCCCCN1CC=CC23O[C@@H]4C=CCCOC(=O)C4[C@H]2C(=O)N(CCCCCCO)[C@@H]3C1=O` (some centres undefined) the figure was 3.49. As to `CCOC(=O)C[C@H]1[C@H](OC(=O)c2ccc(-c3ccccc3)cc2)[C@@H](NC(=O)CC(C)C)c2cc(OCCCO)ccc2N1C(=O)c1ccc2ccccc2n1`, the composite z-score is 1.15. The value for `COC(=O)C(CC#Cc1ccc2c(c1)[C@]1(C(=O)N2)[C@H](c2ccc(O)cc2)N2[C@H](c3ccccc3)[C@H](c3ccccc3)OC(=O)[C@H]2[C@@H]1C(=O)NC[C@H](O)c1ccccc1)C(=O)OC` was 1.97. `COC(=O)[C@]1(CCS(=O)(=O)c2ccccc2)N=C(c2ccc(OCCCO)cc2)O[C@@H]1c1ccccc1N=[N+]=[N-]` displayed a composite z-score of 3.23. Molecule `O=C1C2C=CC(C(O)C3CC=CCC3)N(Nc3ccccc3)C2C(=O)N1c1ccccc1` (centres undefined) came in with a composite z-score of 3.09.

`CCOC(=O)C[C@H]1[C@H](OC(=O)c2cc3ccccc3oc2=O)[C@@H](NC(=O)c2ccccc2)c2cc(OCCCO)ccc2N1C(=O)c1ccccc1`: the composite z-score was -0.098. `COc1ccc([Si](C)(C)[C@H]2[C@H](CC(=O)N3Cc4ccccc4C[C@H]3CO)O[C@@]3(C(=O)N(Cc4ccc(N5CCOC5=O)cc4)c4ccccc43)[C@@H]2C)cc1` returned a composite z-score of 1.25. `CC1CC/C=C\[C@H]2OC34C=CCN(C(C)C)C(=O)[C@H]3N(CCO)C(=O)[C@@H]4C2C(=O)O1` (some centres undefined) showed a composite z-score of -0.021. With `COCCCNC(=O)[C@@H]1c2ccccc2C(=O)N(C(C)C)[C@H]1c1ccc(CO)cc1`, the composite z-score is -0.719. Molecule `COc1cccc(C)c1NC(=O)O[C@H]1[C@H](OC(=O)Nc2ccccc2-c2ccccc2)[C@H](OC(=O)Nc2ccccc2-c2ccccc2)[C@@H](OC)O[C@@H]1CO` returned a composite z-score of 3.18. `CC(C)c1ccc(NN2C(C(O)c3ccc(F)cc3)C=CC3C(=O)N(c4ccccc4)C(=O)C32)cc1` (centres undefined) gave a composite z-score of 3.57. The value for `C#CCN(Cc1ccccc1Br)[C@H](/C=C/c1ccccc1)[C@@H](O)Cc1ccccc1` was 0.98; that for `[N-]=[N+]=Nc1ccccc1C[C@]1(C(=O)NCC(O)CO)COC(c2ccc(OCCCO)cc2)=N1` (some centres undefined) was 3.11; that for `O=C1O[C@@H](c2ccccc2)[C@@H](c2ccccc2)N2[C@@H](c3ccc(OCCO)cc3)[C@]3(C(=O)Nc4ccc(C#CC5=CCCCC5)cc43)[C@@H](C(=O)NC[C@H](O)c3ccccc3)[C@H]12` was 2.46. `CCCC=C(CCC)[C@@H](NS(=O)(=O)c1ccc(C(F)(F)F)cc1)c1ccccc1`: the composite z-score is 1.41. The value for `CCCCCCCCCC(O)C1C=CC2C(=O)N(c3ccccc3)C(=O)C2N1Nc1cc(OC)c(OC)c(OC)c1` (centres undefined) was 2.23. In turn, `O=C(c1ccccc1)N1C(=O)[C@]2(Cc3ccccc31)N=C(c1ccc(OCCCO)cc1)O[C@@H]2c1ccccc1` registered a composite z-score of 3.25.

These data come from PubChem BioAssay.
